The results in this text go back to ChEMBL document CHEMBL1961873, “Compounds: GSK PKIS; Assays: Nanosyn kinase panel” (2012).

A word on the inhibition: it is the relative decrease from the control value, in per cent.

The target in assay [1] is High affinity nerve growth factor receptor (Homo sapiens) (UniProt P04629). The following applies: at 1 µM.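 Also: each value is the mean percent inhibition of TRKA.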
The target in assay [2] is BDNF/NT-3 growth factors receptor (Homo sapiens) (UniProt Q16620). The following applies: at 0.1 µM.
Assay [3] has the same target. To be noted: at 1 µM.
Assay [4] deals with NT-3 growth factor receptor (Homo sapiens) (UniProt Q16288). The following applies: at 0.1 µM.
Assay [5] has the same target. The following applies: at 1 µM.
Assay [6] deals with T1, Tyrosine-protein kinase TXK (Homo sapiens) (UniProt P42681).
T1 sequence (whole entry): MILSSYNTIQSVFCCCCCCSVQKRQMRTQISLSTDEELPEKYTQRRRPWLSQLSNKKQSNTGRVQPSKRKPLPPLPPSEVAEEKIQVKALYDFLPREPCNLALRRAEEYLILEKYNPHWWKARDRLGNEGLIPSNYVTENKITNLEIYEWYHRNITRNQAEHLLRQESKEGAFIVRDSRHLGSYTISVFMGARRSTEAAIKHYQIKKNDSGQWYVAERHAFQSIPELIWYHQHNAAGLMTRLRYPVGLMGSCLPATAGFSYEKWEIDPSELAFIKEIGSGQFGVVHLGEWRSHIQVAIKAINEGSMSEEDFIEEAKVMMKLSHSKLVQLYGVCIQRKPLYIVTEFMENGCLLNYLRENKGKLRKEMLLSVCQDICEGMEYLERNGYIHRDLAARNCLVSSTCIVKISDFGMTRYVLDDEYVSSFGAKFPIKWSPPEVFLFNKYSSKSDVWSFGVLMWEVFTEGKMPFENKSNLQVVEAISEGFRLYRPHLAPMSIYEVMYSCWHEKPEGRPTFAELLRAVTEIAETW
To be noted: at 0.1 µM.

In assay [7] the target is T1, Tyrosine-protein kinase TXK (Homo sapiens). The following applies: at 1 µM.
In assay [8] the target is Non-receptor tyrosine-protein kinase TYK2 (Homo sapiens) (UniProt P29597). To be noted: at 0.1 µM.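 Also: each value is a mean of the inhibition readings.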
For assay [9], the target named is T2, Dual specificity protein kinase TTK (Homo sapiens) (UniProt P33981).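 Also: reported figures are mean TTK inhibition at 1 µM.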
T2 sequence (whole entry): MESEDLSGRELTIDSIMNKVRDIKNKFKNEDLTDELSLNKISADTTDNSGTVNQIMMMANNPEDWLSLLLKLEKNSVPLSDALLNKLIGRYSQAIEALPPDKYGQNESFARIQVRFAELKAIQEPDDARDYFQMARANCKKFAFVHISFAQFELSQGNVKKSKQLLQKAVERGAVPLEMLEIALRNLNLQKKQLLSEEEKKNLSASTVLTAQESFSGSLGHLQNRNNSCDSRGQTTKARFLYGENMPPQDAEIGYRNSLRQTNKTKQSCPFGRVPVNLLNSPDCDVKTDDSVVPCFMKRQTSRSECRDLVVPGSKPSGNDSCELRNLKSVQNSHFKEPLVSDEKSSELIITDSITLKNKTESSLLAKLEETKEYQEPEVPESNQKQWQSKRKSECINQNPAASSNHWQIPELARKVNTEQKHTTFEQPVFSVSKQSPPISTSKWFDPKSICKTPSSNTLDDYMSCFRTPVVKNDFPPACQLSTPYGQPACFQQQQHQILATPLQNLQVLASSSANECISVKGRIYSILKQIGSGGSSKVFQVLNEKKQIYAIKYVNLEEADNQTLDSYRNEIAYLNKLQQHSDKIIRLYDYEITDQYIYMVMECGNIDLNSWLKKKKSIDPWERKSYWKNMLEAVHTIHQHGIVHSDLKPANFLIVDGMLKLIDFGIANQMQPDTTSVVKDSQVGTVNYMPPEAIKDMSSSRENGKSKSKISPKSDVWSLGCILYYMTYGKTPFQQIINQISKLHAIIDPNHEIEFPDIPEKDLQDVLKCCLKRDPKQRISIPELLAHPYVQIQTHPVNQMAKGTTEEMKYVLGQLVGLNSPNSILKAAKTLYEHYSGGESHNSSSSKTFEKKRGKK
The following applies: at 1 µM.

Assay [10] concerns the target T3, Aurora kinase A (Homo sapiens) (UniProt O14965).
T3 sequence (whole entry): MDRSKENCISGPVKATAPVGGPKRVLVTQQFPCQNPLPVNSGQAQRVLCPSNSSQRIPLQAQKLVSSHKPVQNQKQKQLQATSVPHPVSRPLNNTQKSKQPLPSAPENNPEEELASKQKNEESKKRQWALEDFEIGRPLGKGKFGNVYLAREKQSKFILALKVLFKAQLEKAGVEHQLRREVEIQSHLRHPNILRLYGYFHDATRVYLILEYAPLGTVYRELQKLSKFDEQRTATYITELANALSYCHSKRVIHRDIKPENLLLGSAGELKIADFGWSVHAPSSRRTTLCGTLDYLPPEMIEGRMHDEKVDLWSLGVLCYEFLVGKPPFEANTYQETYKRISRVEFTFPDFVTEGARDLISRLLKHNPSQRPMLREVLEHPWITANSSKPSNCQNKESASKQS
To be noted: at 0.1 µM.

The target in assay [11] is T3, Aurora kinase A (Homo sapiens). To be noted: at 1 µM.
For assay [12], the target named is Aurora kinase B (Homo sapiens) (UniProt Q96GD4). To be noted: at 0.1 µM.
For assay [13] the target is unchanged. The following applies: at 1 µM.
The target in assay [14] is T4, Aurora kinase C (Homo sapiens) (UniProt Q9UQB9).
T4 sequence (whole entry): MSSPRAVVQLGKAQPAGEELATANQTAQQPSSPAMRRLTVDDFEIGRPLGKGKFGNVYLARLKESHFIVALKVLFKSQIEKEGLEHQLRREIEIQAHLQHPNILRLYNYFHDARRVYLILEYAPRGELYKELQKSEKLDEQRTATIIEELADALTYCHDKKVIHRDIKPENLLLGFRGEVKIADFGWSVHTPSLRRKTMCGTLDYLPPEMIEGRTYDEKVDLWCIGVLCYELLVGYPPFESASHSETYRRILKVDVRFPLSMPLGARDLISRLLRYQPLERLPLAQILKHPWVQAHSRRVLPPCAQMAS
To be noted: at 0.1 µM.

The target in assay [15] is T4, Aurora kinase C (Homo sapiens). To be noted: at 1 µM.
Assay [16] addresses Serine/threonine-protein kinase 10 (Homo sapiens) (UniProt O94804). To be noted: at 0.1 µM.
For assay [17] the target is unchanged. To be noted: at 1 µM.
Assay [18] addresses T5, Mitogen-activated protein kinase kinase kinase kinase 2 (Homo sapiens) (UniProt Q12851).
T5 sequence (whole entry): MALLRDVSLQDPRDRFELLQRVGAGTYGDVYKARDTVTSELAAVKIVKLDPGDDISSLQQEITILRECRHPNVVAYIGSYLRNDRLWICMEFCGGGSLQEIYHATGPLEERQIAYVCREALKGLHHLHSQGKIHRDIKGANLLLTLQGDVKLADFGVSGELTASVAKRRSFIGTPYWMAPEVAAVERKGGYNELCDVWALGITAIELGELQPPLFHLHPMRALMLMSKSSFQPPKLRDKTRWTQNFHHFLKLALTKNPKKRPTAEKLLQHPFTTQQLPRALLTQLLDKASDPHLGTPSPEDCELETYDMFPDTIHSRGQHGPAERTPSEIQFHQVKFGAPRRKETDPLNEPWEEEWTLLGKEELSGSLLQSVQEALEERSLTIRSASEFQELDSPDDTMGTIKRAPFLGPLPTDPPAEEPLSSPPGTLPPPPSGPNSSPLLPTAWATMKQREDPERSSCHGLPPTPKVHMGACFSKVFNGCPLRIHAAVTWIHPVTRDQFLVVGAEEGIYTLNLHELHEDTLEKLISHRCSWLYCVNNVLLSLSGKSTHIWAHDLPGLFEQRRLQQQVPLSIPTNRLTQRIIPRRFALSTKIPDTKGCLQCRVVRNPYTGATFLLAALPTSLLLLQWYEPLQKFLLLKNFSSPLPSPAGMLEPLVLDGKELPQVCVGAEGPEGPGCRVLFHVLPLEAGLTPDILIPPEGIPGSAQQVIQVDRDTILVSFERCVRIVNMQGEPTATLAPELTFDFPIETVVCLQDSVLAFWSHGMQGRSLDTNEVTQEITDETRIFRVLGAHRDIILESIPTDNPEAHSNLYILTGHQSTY
To be noted: at 0.1 µM.

The target in assay [19] is T5, Mitogen-activated protein kinase kinase kinase kinase 2 (Homo sapiens). The following applies: at 1 µM.
Assay [20] addresses Mitogen-activated protein kinase kinase kinase kinase 4 (Homo sapiens) (UniProt O95819). The following applies: at 0.1 µM.

BDNF/NT-3 growth factors receptor (Homo sapiens), sequence (Q16620 32-822 limits assumed): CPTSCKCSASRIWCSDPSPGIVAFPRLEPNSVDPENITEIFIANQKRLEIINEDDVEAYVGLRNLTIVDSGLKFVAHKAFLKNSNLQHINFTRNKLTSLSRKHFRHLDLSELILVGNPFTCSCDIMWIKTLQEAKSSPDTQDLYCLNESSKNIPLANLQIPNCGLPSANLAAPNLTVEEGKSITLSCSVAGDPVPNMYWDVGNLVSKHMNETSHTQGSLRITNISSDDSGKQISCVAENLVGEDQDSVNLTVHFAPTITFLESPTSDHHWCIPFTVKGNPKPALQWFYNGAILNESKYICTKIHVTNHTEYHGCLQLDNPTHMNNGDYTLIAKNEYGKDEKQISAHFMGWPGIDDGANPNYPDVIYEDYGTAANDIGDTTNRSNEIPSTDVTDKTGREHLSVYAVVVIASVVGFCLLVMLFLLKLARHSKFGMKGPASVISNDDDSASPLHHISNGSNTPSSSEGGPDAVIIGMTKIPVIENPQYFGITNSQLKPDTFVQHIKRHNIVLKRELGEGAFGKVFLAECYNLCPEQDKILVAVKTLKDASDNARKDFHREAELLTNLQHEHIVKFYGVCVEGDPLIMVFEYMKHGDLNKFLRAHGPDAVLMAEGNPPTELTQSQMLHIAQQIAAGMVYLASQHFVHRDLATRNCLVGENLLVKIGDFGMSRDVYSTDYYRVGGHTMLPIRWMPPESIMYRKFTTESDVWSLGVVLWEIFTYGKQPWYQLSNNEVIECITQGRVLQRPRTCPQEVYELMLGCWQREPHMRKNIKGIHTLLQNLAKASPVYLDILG
High affinity nerve growth factor receptor (Homo sapiens), sequence (P04629 33-796 limits assumed): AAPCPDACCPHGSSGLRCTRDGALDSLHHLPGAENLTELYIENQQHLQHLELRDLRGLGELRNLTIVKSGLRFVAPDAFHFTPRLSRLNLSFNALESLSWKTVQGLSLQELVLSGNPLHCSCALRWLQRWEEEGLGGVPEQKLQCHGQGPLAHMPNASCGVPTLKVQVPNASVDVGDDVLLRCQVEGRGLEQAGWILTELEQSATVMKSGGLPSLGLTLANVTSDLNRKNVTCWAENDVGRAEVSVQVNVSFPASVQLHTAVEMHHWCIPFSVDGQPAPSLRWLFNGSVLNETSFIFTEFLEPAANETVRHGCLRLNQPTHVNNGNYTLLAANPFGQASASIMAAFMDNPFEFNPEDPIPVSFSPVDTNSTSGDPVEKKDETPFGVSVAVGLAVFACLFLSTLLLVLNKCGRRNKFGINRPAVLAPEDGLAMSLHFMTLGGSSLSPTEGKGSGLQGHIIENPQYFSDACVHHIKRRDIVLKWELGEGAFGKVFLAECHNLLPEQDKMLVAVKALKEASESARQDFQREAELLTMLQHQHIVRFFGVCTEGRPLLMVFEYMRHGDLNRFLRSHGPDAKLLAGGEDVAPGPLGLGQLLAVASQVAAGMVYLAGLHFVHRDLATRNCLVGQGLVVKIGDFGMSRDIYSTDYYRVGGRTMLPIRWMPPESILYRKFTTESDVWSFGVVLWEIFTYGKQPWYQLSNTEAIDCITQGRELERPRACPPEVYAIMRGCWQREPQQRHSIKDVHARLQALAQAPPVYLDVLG
Non-receptor tyrosine-protein kinase TYK2 (Homo sapiens), sequence (P29597 whole entry): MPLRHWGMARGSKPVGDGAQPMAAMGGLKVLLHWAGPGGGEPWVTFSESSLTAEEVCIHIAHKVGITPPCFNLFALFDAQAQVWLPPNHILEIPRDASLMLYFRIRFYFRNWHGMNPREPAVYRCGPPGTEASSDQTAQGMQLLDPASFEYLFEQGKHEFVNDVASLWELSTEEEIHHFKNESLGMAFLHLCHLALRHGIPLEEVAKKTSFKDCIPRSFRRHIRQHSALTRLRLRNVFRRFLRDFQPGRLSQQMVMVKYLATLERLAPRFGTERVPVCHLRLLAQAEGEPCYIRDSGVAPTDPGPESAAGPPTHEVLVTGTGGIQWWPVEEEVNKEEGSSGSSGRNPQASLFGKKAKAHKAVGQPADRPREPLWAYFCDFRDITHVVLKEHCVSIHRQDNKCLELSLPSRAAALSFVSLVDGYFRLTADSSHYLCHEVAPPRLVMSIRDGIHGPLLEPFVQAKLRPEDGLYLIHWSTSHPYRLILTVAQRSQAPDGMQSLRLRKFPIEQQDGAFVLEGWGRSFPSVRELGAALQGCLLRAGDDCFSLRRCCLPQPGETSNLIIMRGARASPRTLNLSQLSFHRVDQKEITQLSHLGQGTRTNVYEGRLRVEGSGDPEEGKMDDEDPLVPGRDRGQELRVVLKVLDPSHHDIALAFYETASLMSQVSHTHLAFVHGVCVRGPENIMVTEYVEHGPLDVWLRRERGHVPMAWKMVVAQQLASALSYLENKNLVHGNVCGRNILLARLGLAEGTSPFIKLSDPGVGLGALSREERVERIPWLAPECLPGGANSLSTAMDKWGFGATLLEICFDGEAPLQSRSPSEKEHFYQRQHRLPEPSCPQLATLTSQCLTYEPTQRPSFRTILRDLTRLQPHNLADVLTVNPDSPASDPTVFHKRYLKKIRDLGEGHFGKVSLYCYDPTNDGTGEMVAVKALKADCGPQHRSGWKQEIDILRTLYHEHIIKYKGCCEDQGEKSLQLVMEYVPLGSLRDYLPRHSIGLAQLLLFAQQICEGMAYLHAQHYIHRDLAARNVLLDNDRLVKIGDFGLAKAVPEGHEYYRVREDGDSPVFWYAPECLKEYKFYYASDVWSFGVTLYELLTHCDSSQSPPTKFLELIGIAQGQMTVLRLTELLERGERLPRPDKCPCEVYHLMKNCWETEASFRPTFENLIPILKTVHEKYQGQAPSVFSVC
Aurora kinase B (Homo sapiens), sequence (Q96GD4 whole entry): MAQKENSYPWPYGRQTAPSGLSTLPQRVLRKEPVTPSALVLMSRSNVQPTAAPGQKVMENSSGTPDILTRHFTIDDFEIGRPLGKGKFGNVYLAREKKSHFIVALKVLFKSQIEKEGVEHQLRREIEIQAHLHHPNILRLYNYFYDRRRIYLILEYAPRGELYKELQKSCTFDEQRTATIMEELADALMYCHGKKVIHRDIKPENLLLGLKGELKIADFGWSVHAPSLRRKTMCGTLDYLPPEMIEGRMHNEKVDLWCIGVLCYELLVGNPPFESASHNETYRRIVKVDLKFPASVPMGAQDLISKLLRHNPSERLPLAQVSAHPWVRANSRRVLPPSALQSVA
Mitogen-activated protein kinase kinase kinase kinase 4 (Homo sapiens), sequence (O95819 2-1239 limits assumed): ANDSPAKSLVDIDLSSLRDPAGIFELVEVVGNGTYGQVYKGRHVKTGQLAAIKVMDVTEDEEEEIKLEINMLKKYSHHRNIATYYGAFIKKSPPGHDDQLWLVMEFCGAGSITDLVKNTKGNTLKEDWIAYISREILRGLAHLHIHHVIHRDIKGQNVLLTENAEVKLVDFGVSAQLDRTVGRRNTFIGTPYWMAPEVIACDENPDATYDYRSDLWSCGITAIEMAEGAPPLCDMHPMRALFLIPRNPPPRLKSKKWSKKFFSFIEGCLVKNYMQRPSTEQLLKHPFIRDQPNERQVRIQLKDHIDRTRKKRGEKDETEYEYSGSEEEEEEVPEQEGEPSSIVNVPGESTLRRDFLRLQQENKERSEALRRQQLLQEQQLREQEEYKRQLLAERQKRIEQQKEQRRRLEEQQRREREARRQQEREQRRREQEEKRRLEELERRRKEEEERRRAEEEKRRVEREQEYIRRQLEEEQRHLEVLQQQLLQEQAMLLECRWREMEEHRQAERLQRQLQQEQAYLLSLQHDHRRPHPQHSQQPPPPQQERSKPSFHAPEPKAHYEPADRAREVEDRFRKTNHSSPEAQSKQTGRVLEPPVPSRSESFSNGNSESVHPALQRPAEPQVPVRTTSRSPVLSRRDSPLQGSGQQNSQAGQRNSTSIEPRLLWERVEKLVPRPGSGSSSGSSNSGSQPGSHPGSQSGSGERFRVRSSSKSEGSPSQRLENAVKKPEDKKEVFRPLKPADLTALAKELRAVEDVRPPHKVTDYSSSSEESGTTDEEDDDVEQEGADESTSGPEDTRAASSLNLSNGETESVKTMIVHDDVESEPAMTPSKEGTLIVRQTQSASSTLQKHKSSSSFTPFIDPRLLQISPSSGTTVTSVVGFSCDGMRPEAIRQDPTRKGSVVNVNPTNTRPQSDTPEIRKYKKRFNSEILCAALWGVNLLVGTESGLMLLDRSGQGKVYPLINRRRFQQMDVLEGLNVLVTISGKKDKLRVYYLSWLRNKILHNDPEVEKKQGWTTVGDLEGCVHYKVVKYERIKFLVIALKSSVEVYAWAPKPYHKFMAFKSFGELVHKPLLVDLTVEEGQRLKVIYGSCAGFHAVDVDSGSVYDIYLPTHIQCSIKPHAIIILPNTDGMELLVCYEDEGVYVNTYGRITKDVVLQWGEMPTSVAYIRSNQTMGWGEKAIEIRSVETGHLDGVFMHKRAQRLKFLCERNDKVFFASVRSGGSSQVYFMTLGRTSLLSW

For `CNC(=O)c1cc(-c2ccc(F)cc2)cc(-c2ccc(S(=O)(=O)N3CCCC3)cc2)c1N`, the inhibition in [1] was 2.94%; in [2], 2.22%; in assay [3], 2.48%; in assay [4], 2.53%; in [5], 2.33%; in assay [6] it was 2.21%. The inhibition is 2.22% in [7]; -3.89% in assay [8]; 3.8% in assay [9]; 0.79% in [10]; 0.86% in [11]; 2.91% in [12]. Also, the inhibition in [13] was 3.09%; in [14] it was -0.67%; in [15], 1.97%; in [16], 2.49%; in [17], 4.92%; in assay [18] it was 1%. The inhibition in assay [19] came out at 0.67%; in [20] it was 3.33%.
On to `CS(=O)(=O)CCNCc1ccc(-c2ccc3ncnc(Nc4ccc(OCc5ccccc5)c(C(F)(F)F)c4)c3c2)o1`, for which the inhibition was -0.59% in assay [1]; 2.63% in assay [2]; 2.63% in assay [3]; 2.74% in assay [4]; 1.42% in [5]; -2.21% in assay [6]. Besides, the inhibition in [7] is 4.38%; in assay [8], -7.44%; in assay [9], 9.83%; in assay [10] it was 2.91%; in assay [11] it was 2.77%; in assay [12] it was 1.73%. Besides, the inhibition in assay [13] is 3.4%; in assay [14], -0.38%; in [15] it was 2.61%; in assay [16], 5.07%; in [17], 8.24%; in assay [18] it was 0.85%. Further, the inhibition turned out to be 1.46% in assay [19] and 2.98% in assay [20].
Take `CCn1c(-c2nonc2N)nc2cnc(Oc3cccc(NC(=O)c4ccc(N(C)C)cc4)c3)cc21`: the inhibition is -1.16% in [1]; 0.09% in [2]; 0.73% in assay [3]; -0.04% in assay [4]; 1.6% in [5]; 1.57% in [6]. The inhibition in assay [7] was 3.29%; in assay [8], -5.17%; in assay [9], 2.67%; in assay [10], 6.99%; in assay [11], 79.2%; in assay [12] it was 3.58%. Further, the inhibition in assay [13] is 18.1%; in [14] it was 1.17%; in assay [15], 43.7%; in [16], 2.62%; in assay [17], 5.59%; in [18] it was -0.28%. Moreover, the results for the inhibition in [19] and in [20] were 3.56% and 3.32%, respectively.
Take `Cc1cccc(Nc2ncc(-c3ccccc3)o2)c1`: the inhibition in [1] is 6.23%; in [2], 3.27%; in assay [3], 11.7%; in assay [4], 1.16%; in assay [5] it was 12.2%; in assay [6] it was 7.08%. Also, the inhibition in [7] was 5.35%; in [8], 1.38%; in assay [9] it was 6.17%; in [10] it was 2.74%; in assay [11], 7.93%; in assay [12], 3.4%. Moreover, the inhibition is 7.88% in assay [13]; 0.68% in assay [14]; 11.2% in assay [15]; 3.16% in assay [16]; 7.96% in assay [17]; 1.52% in [18]. Besides, the inhibition came to 4.15% in assay [19] and 2.79% in assay [20].
Turning to `CC(=O)Nc1cccc(C#Cc2cncnc2Nc2ccc(OCc3cccc(F)c3)c(Cl)c2)c1`, the inhibition in assay [1] is -0.49%; in [2], 0.63%; in [3], 0.88%; in [4], -1.1%; in assay [5], 1.69%; in [6], 5.05%. The inhibition in assay [7] was determined as 8.59%; in assay [8], 1.05%; in assay [9], 7.9%; in assay [10] it was 2.48%; in assay [11], 8.44%; in assay [12] it was 1.68%. The inhibition in assay [13] is 5.28%; in assay [14], 2.09%; in assay [15] it was 15.3%; in [16], 2.85%; in assay [17] it was 4.01%; in [18], 0.88%. In addition, the inhibition in assay [19] amounted to 1.54%; in [20], 2.7%.
In the case of `O=C(O[C@H]1CN[C@H](C#Cc2cc3ncnc(Nc4ccc(Cc5ccccc5)cc4)c3s2)C1)N1CCOCC1`, the inhibition in assay [1] is -3.47%; in assay [2], 0.67%; in [3], 1.13%; in assay [4], -0.77%; in [5], -1.7%; in assay [6] it was -0.97%. Besides, the inhibition in assay [7] is 1.36%; in assay [8] it was -1.59%; in assay [9], 1.6%; in assay [10] it was 0%; in assay [11] it was 1.29%; in [12] it was 1.27%. Further, the inhibition in assay [13] is 2.04%; in assay [14] it was -0.18%; in [15] it was 5.53%; in assay [16] it was 3.08%; in assay [17], 7.29%; in assay [18], 0.39%. Further, the inhibition was 0.86% in [19] and -0.42% in [20].
`CCCN1CCC(c2ccc(Nc3nc(Nc4cc(F)ccc4C(N)=O)c4cc[nH]c4n3)c(OC)c2)CC1`: the inhibition in [1] was found to be 3.87%; in assay [2], 4.25%; in [3] it was 9.14%; in assay [4], 2.83%; in assay [5], 7.22%; in assay [6], 3.85%. The inhibition in assay [7] was 6.29%; in assay [8] it was -2.8%; in [9], 83%; in assay [10], 2.78%; in assay [11], 10.4%; in [12] it was 1.95%. Also, the inhibition was 3.04% in assay [13]; 0.37% in assay [14]; -4.81% in assay [15]; 7.74% in assay [16]; 29.2% in assay [17]; 10.2% in assay [18]. The inhibition was 51.6% in assay [19] and 28.1% in assay [20].
